In all, about 5,500 compounds went through this assay and about 2,000 (36%) were called active. Not shown: some 18% with an inconclusive outcome. No stated cut-off is given here; in the data, active means normalized growth mostly below about 0.91 (no sharp cut-off); inconclusive means no clear call, values can overlap the other calls; inactive means mostly above about 0.92. The list shows a part of the results.
Assay: chemical genetic growth profiling, strain panel (AID 1159580);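 further: tested at 20 µM; growth read once vehicle control cultures reached saturation at 30 °C; 1 = growth at the plate median or of vehicle wells; lower values mean less growth of the strain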
Conditions: S. cerevisiae deletion strains, growth OD
[1] = locus YHR030C, strain SLT2, active compounds read low
[2] = locus YHR079C, strain IRE1, active compounds read low
[3] = locus YJL095W, strain BCK1, active compounds read low
[4] = locus YJR066W, strain TOR1, active compounds read low
[5] = locus YLR113W, strain HOG1, active compounds read low
[6] = locus YNL183C, strain NPR1, active compounds read low
[7] = locus YOR231W, strain MKK1, active compounds read low
[8] = locus YPL256C, strain CLN2, active compounds read low

Measured: normalized growth

CCCCCCCCCCOc1cc2c(=O)c(C(=O)OCC)c[nH]c2cc1OCC
inactive: [1] 1 | [2] 0.989 | [3] 0.978 | [4] 0.962 | [5] 0.942 | [6] 0.971 | [7] 0.977 | [8] 0.993

CCCCC(=O)Oc1ccccc1C(=O)O
inactive: locus YAL021C, strain ccr4, active compounds read low 0.989 | locus YAL026C, strain drs2, active compounds read low 0.991 | locus YAL030W, strain snc1, active compounds read low 0.989 | locus YBL061C, strain skt5, active compounds read low 0.982 | locus YBR009C, strain hhf1, active compounds read low 0.988 | locus YBR023C, strain chs3, active compounds read low 0.993 | locus YBR171W, strain sec66, active compounds read low 0.952 | locus YBR231C, strain swc5, active compounds read low 0.989 | locus YBR279W, strain paf1, active compounds read low 1 | locus YCL011C, strain gbp2, active compounds read low 0.979 | locus YCL016C, strain dcc1, active compounds read low 0.971 | locus YCL061C, strain MRC1, active compounds read low 0.986 | locus YCL069W, strain vba3, active compounds read low 0.996 | locus YCR088W, strain abp1, active compounds read low 0.976 | locus YDL005C, strain med2, active compounds read low 0.938 | locus YDL040C, strain nat1, active compounds read low 0.989 | locus YDR001C, strain nth1, active compounds read low 0.971 | locus YDR069C, strain doa4, active compounds read low 0.986 | locus YDR137W, strain rgp1, active compounds read low 0.963 | locus YDR159W, strain sac3, active compounds read low 0.953 | locus YDR195W, strain ref2 0.981 | locus YDR297W, strain sur2, active compounds read low 0.988 | locus YDR334W, strain swr1, active compounds read low 0.994 | locus YDR335W, strain msn5, active compounds read low 0.98 | locus YDR392W, strain spt3, active compounds read low 0.997 | locus YEL003W, strain gim4, active compounds read low 0.983 | locus YEL037C, strain rad23, active compounds read low 0.984 | locus YEL061C, strain CIN8 (second series), active compounds read low 0.982 | locus YER015W, strain faa2, active compounds read low 0.991 | locus YER016W, strain bim1, active compounds read low 0.977 | locus YER111C, strain swi4, active compounds read low 0.938 | locus YER155C, strain BEM2 (second series), active compounds read low 0.964 | locus YFR010W, strain ubp6, active compounds read low 1 | locus YGL167C, strain pmr1, active compounds read low 0.957 | locus YGL173C, strain kem1, active compounds read low 0.981 | locus YGL227W, strain vid30, active compounds read low 0.965 | locus YGL240W, strain doc1, active compounds read low 0.971 | locus YGL253W, strain hxk2, active compounds read low 0.989 | locus YHR013C, strain ard1, active compounds read low 0.938 | locus YHR027C, strain rpn1, active compounds read low 0.964 | [1] 0.974 | [2] 0.988 | locus YHR142W, strain chs7, active compounds read low 0.962 | locus YJL092W, strain hpr5, active compounds read low 0.971 | locus YJL095W, strain BCK1 (second series), active compounds read low 0.955 | [3] 0.989 | locus YJL115W, strain asf1, active compounds read low 0.971 | locus YJL129C, strain trk1, active compounds read low 0.946 | locus YJL154C, strain vps35, active compounds read low 0.964 | locus YJL164C, strain tpk1, active compounds read low 0.981 | locus YJL166W, strain qcr8, active compounds read low 0.984 | [4] 0.935 | locus YKL160W, strain elf1, active compounds read low 0.962 | locus YKR026C, strain gcn3, active compounds read low 0.986 | locus YKR091W, strain srl3, active compounds read low 0.971 | locus YLL001W, strain dnm1, active compounds read low 0.985 | locus YLL026W, active compounds read low 0.983 | locus YLL041C, strain sdh2, active compounds read low 0.986 | locus YLR027C, strain aat2, active compounds read low 0.973 | [5] 0.944 | locus YLR221C, strain rsa3, active compounds read low 1.01 | locus YLR258W, strain gsy2, active compounds read low 0.983 | locus YLR262C, strain YPT6 (second series), active compounds read low 0.973 | locus YLR320W, strain mms22, active compounds read low 0.996 | locus YLR342W, strain FKS1, active compounds read low 0.979 | locus YLR357W, strain rsc2, active compounds read low 0.96 | locus YLR370C, strain arc18, active compounds read low 0.971 | locus YLR384C, strain iki3, active compounds read low 0.956 | locus YML120C, strain ndi1, active compounds read low 0.994 | locus YMR058W, strain fet3, active compounds read low 0.979 | locus YMR125W, strain sto1, active compounds read low 0.959 | locus YMR129W, active compounds read low 0.98 | locus YMR205C, strain PFK2, active compounds read low 0.981 | locus YMR231W, strain pep5, active compounds read low 0.967 | locus YNL071W, strain lat1, active compounds read low 1 | [6] 0.936 | locus YNL209W, strain ssb2, active compounds read low 0.974 | locus YNL248C, strain rpa49, active compounds read low 0.959 | locus YNL322C, strain KRE1 (second series), active compounds read low 0.944 | locus YNR049C, strain mso1, active compounds read low 0.988 | locus YOR001W, strain rrp6, active compounds read low 1.01 | locus YOR070C, strain gyp1, active compounds read low 0.972 | locus YOR080W, strain dia2, active compounds read low 0.956 | locus YOR083W, strain WHI5, active compounds read low 0.927 | locus YOR106W, strain vam3, active compounds read low 0.972 | [7] 0.966 | locus YOR265W, strain rbl2, active compounds read low 0.99 | locus YOR270C, strain vph1, active compounds read low 0.96 | locus YOR290C, strain snf2, active compounds read low 0.971 | locus YPL051W, strain arl3, active compounds read low 0.994 | locus YPL078C, strain atp4, active compounds read low 0.977 | locus YPL106C, strain sse1, active compounds read low 0.953 | locus YPL240C, strain hsp82, active compounds read low 0.976 | [8] 0.953

From PubChem BioAssay AID1159580 (chemical genetic matrix, 2015)
